# Measured values from PubChem BioAssay (NCATS).
# Records with an inconclusive call do not appear. A call without a number means that no potency is given here. The source made the active and inactive calls. Calls follow the shape of the dose curve; as a rule, active = well fitted curve in the direction sought with a large enough effect; inconclusive = small, poorly fitted or top-dose-only effect, or another doubt; inactive = no such curve, though single readings can be large; an effect the other way counts as inactive or inconclusive.
# Tests used:
# [1] = COV-362 Cancer Cell Toxicity qHTS against the NCATS CANVASS Library (AID 1347352); also: series mostly up to about 38 µM
# Summary of the method: (§1)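 1000 cells/well, 4 h pre-incubation 37 °C/5% CO2; 11-pnt titration; 72 h; CellTiter-Glo 15 min RT, luminescence.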
# [2] = UWB1.289-WTBRCA1 Cancer Cell Toxicity qHTS against the NCATS CANVASS Library (AID 1347354); also: potency is read from the fitted curve at half-maximal effect
# Summary of the method: as §1
# [3] = J3T Cancer Cell Toxicity qHTS against the NCATS CANVASS Library (AID 1347371);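 also: J3T is a canine glioma cancer cell line seeded at 500 cells per well; series mostly up to about 46 µM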
# Summary of the method: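 Dog glioma J3T, 500 cells/well; cpd 11-pt qHTS; 72 hr, 37C/5% CO2; CellTiterGlo ATP luminescence readout.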
# [4] = qHTS for Antimalaria activity screened against the NCATS CANVASS Library (AID 1347380); also: nearly all actives have a fitted effect of over 40% in size; also: potency is read from the fitted curve at half-maximal effect
# Summary of the method: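 SYBR Green fluorescence (ex 485, em 535 nm) read after saponin/Triton lysis and 18 h further incubation; Dd2 asexual blood-stage parasites, 72 h compound exposure, 11-pt concentration series, 2.5% hematocrit, 0.3% parasitemia.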
# [5] = Vero-766 cells viability qHTS against the NCATS CANVASS Library: Counterscreen for Zika virus inhibition assay (AID 1347394); also: nearly all actives have a fitted effect of over 60% in size; also: potency is read from the fitted curve at half-maximal effect
# Summary of the method: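 Counterscreen for toxicity: Vero 766 cells exposed 72 h to an 11-point compound series, viability by CellTiter-Glo.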
# [6] = test system: Zika virus NS2B-NS3 protease (linked construct); experiment: Primary screen NINDS Rhodamine qHTS for Zika virus inhibitors (AID 1347160); also: nearly all actives have a fitted effect of over 55% in size; also: potency is read from the fitted curve at half-maximal effect
# Summary of the method: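 Aprotinin served as in-plate control. Conditions: 25 nM linked NS2B-NS3, pH 8.0 Tris buffer, titrated compounds, 15 min preincubation and 15 min reaction with 1.5 microM Rhod110 substrate at room temperature.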
# [7] = SDT Cancer Cell Toxicity qHTS against the NCATS CANVASS Library (AID 1347365); also: nearly all actives have a fitted effect of over 60% in size; also: potency is read from the fitted curve at half-maximal effect
# Summary of the method: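 Luminescent ATP read-out (CellTiterGlo) after 72 hr compound exposure of dog glioma SDT cells, 500 per well. Eleven-point titrations; bortezomib titration run alongside as control.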
# [8] = qHTS for Inflammasome Signaling Inhibitors: IL-1-beta AlphaLISA screen against the NCATS CANVASS Library (AID 1347379);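 also: human THP-1 cells primed with LPS then triggered with ATP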
# Summary of the method: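 THP-1, 1 hr compound pre-incubation, then LPS 250 ng/mL + ATP 1.25 mM (final); 16 hr total with compound; IL-1B AlphaLISA, ex 680/em 615 nm; 11-point qHTS, up to 57.5 uM final.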
# [9] = qHTS for inhibitors of Wild type Zika virus screened against the NCATS CANVASS Library (AID 1347396);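 also: ATP luminescence of surviving cells so rescue from viral cell killing; series mostly up to about 46 µM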
# Summary of the method: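 Vero 766 cells, 1000/well, o/n attach; cpds pin-transferred (11-pt qHTS); WT Zika added; 72 h, 37C, 5% CO2; CellTiter Glo lumi. Uninfected + vehicle = 100% inhibition.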
# [10] = target: Cytochrome P450 3A4 (Homo sapiens) (UniProt P08684); experiment: qHTS Assay for Activators of Cytochrome P450 3A4 (AID 885); also: nearly all actives have a fitted effect of over 65% in size
# Summary of the method: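 CYP3A4 activity: Luciferin-PPXE O-dealkylation, 25uM substrate, 200mM KPO4, RT throughout. Read-out is luciferase luminescence; higher values reflect activation.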
# [11] = Confirmation and Secondary Assay for Modulators of Hemoglobin Beta Chain Splicing at IVS2 654 locus (AID 910);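 also: HeLa cells stably carrying EGFP split by mutant beta-globin IVS2-654 intron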
# Summary of the method: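 Readout: per-well total peak green fluorescence (488 nm ex, 500–520 nm em) from objects 5–250 µm, reflecting correct splicing of an EGFP-654 reporter. Compounds were applied for 2 days at 37 °C to overnight-plated HeLa EGFP-654 cells; controls were DMSO and 500 nM IVS2-654 PNA.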
# [12] = Confirmation and Secondary Assay for Modulators of Hemoglobin Beta Chain Splicing at IVS2 705 locus (AID 930);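 also: HeLa cells stably expressing the EGFP-705 splicing reporter; GFP fluorescence per well restored by corrected splicing of the IVS2-705 intron in EGFP; series mostly up to about 46 µM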
# Summary of the method: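 Read-out: total peak GFP fluorescence per well (488 nm excitation, 500-520 nm emission) by laser-scanning cytometry. Cells: HeLa EGFP-705 splicing reporter, 2 days compound exposure in Optimem/2% FCS.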
# [13] = Confirmatory screen NINDS Rhodamine qHTS for Zika virus inhibitors (AID 1347161); also: potency is read from the fitted curve at half-maximal effect; nearly all actives have a fitted effect of over 60% in size
# Summary of the method: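 qHTS dose-response: 25 nM linked protease, pH 8.0 Tris/Tween buffer, cpd titration, 15 min RT preinc, 1.5 microM Rhod110 peptide, 15 min reaction (~15% conversion), Ex480/Em540; 4-parameter Hill fit.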
# [14] = test system: Zika virus NS2B-NS3 protease (linked); experiment: 384 well plate NINDS AMC confirmatory qHTS for Zika virus inhibitors (AID 1347163); also: potency is read from the fitted curve at half-maximal effect; nearly all actives have a fitted effect of over 50% in size
# Summary of the method: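 Enzyme (5, 30 or 60 nM final) first met test compounds for ~15 min. The AMC-tagged peptide Ac-VKTGKR-AMC followed at 30 microM. Fluorescence was then recorded at 25 min and scaled against no-enzyme and no-inhibitor wells.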
# [15] = test system: Zika virus NS2B-NS3 protease (linked construct); experiment: 384 well plate NINDS Rhodamine confirmatory qHTS for Zika virus inhibitors (AID 1347164); also: nearly all actives have a fitted effect of over 65% in size; also: potency is read from the fitted curve at half-maximal effect
# Summary of the method: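 Cleavage of Ac-LKRR-Rhodamine 110 (10 microM final) by linked protease (final 5, 30 or 60 nM) was followed as fluorescence at 485/538 nm after 25 min, room temperature, dark. Compounds preincubated ~15 min.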
# Sequence of Cytochrome P450 3A4 (Homo sapiens) (P08684 whole entry, looked up): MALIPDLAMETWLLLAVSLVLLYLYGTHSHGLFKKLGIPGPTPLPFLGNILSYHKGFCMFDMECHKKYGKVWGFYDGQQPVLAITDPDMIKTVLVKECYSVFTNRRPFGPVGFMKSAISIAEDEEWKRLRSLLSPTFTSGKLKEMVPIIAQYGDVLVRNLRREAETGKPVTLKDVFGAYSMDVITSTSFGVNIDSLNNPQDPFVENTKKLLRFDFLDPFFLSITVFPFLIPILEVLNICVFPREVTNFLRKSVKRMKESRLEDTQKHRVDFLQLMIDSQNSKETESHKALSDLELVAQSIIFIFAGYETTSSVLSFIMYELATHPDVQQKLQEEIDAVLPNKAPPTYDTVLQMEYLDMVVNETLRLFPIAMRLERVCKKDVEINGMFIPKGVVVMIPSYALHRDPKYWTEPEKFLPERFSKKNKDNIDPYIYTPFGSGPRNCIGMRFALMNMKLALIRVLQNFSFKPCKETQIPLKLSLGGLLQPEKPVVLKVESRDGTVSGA
structure (smiles),measurement,setting,value
O=C1c2c(O)cc(O)cc2OC(c2ccc(O)cc2)C1O (configuration not stated),Potency,[1],inactive
same,Potency,[2],inactive
same,Potency,[3],inactive
same,Potency,[4],0.0053 µM (active)
same,Potency,[5],inactive
CC1=C2CC[C@]3(C)[C@H](CC=C4[C@@H]5CC(C)(C)CC[C@@H]5C(=O)[C@H](O)[C@]43C)[C@@]2(C)C=C(O)C1=O,Potency,[6],39.2 µM (active)
same,Potency,[7],inactive
same,Potency,[3],inactive
same,Potency,[8],inactive
CC(C)=CCC/C(C)=C/Cc1cc([C@@H]2CC(=O)c3c(cc(O)c(CC=C(C)C)c3O)O2)ccc1O,Potency,[6],6.97 µM (active)
same,Potency,[2],inactive
same,Potency,[7],inactive
same,Potency,[8],inactive
same,Potency,[4],16.7 µM (active)
same,outcome,[9],inactive
COc1cc([C@@H]2c3cc4c(cc3C[C@@]3(O[C@@H]5O[C@H](CO)[C@@H](O)[C@H](O)[C@H]5O)COC(=O)[C@H]23)OCO4)cc(OC)c1OC,Potency,[6],44 µM (active)
same,Potency,[7],0.0418 µM (active)
COc1c(O)cc2c(c1O)C(=O)c1c(coc1C)C2=O,Potency,[6],9.84 µM (active)
same,Potency,[3],inactive
same,Potency,[5],inactive
same,outcome,[9],inactive
O=Cc1ccc2n1C[C@]1(OC2)O[C@H](CO)[C@@H](O)[C@@H]1O,Potency,[1],inactive
same,Potency,[2],inactive
same,Potency,[7],inactive
same,outcome,[9],inactive
CC1(C)CC[C@]2(CO)CC[C@]3(C)C(=CCC4[C@@]5(C)CC[C@H](O)C(C)(C)C5CC[C@]43C)C2C1 (some centres not stated),Potency,[1],inactive
same,Potency,[2],inactive
same,Potency,[7],inactive
same,Potency,[3],inactive
same,Potency,[8],inactive
same,Potency,[5],inactive
same,outcome,[9],inactive
O=Cc1ccc2n1C[C@]1(C[C@H](O)[C@@H](CO)O1)OC2,Potency,[1],inactive
same,Potency,[2],inactive
same,Potency,[7],inactive
same,Potency,[3],inactive
same,Potency,[8],inactive
same,Potency,[4],inactive
CC(C)=CCc1c2c(c3occ(-c4ccc(O)c(O)c4)c(=O)c3c1O)C=CC(C)(C)O2,Potency,[10],inactive
same,outcome,[11],inactive
same,outcome,[12],inactive
same,Potency,[13],12.4 µM (active)
same,Potency,[14],7.08 µM (active)
same,Potency,[15],7.94 µM (active)
C/C(=C\[C@@H](C)CC/C=C/CC/C=C/C(=O)O)[C@@H](O)[C@H](C)C(=O)CCCC1CC(=O)NC(=O)C1,Potency,[1],inactive
same,Potency,[2],inactive
same,Potency,[8],inactive
same,Potency,[4],inactive
same,outcome,[9],inactive
CC1c2cccc(O)c2C(O)=C2C(=O)C3(O)C(O)=C(C(N)=O)C(=O)C(N(C)C)C3C(O)C21 (configuration not stated),Potency,[14],282 µM (active)
same,Potency,[15],inactive
C[C@@H]1CC[C@]2(C(=O)O)CC[C@]3(C)C(=C2[C@H]1C)CC[C@@H]1[C@@]2(C)CC[C@H](O)C(C)(C)[C@@H]2CC[C@]13C,Potency,[6],34.9 µM (active)
same,Potency,[3],inactive
same,outcome,[9],inactive
C/C(=C\[C@H](C)C(=O)C[C@H](O)CC1CC(=O)NC(=O)C1)[C@@H]1OC(=O)CCCC/C=C/C[C@@H](O)[C@@H]1C,Potency,[6],inactive
same,Potency,[7],1.66 µM (active)
same,Potency,[4],4.72 µM (active)
same,Potency,[5],inactive
same,outcome,[9],inactive
O=C1CC(c2ccc(O)cc2)Oc2ccccc21 (configuration not stated),Potency,[10],inactive
same,outcome,[11],inactive
same,outcome,[12],inactive
same,Potency,[7],20.9 µM (active)
same,Potency,[3],inactive
same,Potency,[4],inactive
same,outcome,[9],inactive
C=CC(C)(C)C(=O)[C@@H](C)[C@@H]1CC[C@@](C)(C=C)O1,Potency,[1],inactive
same,Potency,[7],inactive
same,Potency,[8],inactive
same,Potency,[4],inactive
same,Potency,[5],inactive
CN1CC[C@@]2([C@@]34CCN(C)[C@@H]3Nc3ccccc34)c3ccccc3N[C@@H]12,Potency,[2],inactive
same,Potency,[3],inactive
same,Potency,[8],inactive
same,Potency,[4],0.211 µM (active)
same,Potency,[5],inactive
C=C(C)C(=O)O[C@H]1C[C@@]2(C)OC(=CC2=O)/C(C)=C\[C@H]2OC(=O)C(=C)[C@H]12,Potency,[2],10.6 µM (active)
same,Potency,[8],1.37 µM (active)
same,Potency,[4],0.265 µM (active)
same,Potency,[5],13.2 µM (active)
C/C=C(/CO)C(=O)O[C@@H]1[C@H](O)[C@@H](C(=O)OC)O[C@@H]2C[C@H]3OC(n4cnc5c(N)ncnc54)[C@H](OC)[C@H]3O[C@@]12O (some centres not stated),Potency,[2],inactive
same,Potency,[7],inactive
same,Potency,[3],inactive
same,Potency,[4],inactive
same,Potency,[5],inactive
same,outcome,[9],inactive
CCC(C)=C1OC(=O)[C@H](C)[C@H](O)[C@H](Cc2cccnc2)NC(=O)C(NC(=O)c2ncccc2O)C(C)OC1=O (some centres not stated),Potency,[2],inactive
same,Potency,[3],inactive
same,Potency,[8],inactive
same,Potency,[4],inactive
same,outcome,[9],inactive
C=C[C@@]1(C)CC[C@@H]([C@H](C)C(C)=O)O1,Potency,[1],inactive
same,Potency,[3],inactive
same,Potency,[8],inactive
same,Potency,[5],inactive
same,outcome,[9],inactive
C[C@@]1(CCC(=O)Nc2c(O)ccc(C(=O)O)c2O)C(=O)C=C[C@]23C[C@H]4C[C@H](O[C@@]4(C)C2)C31 (some centres not stated),Potency,[1],inactive
same,Potency,[7],inactive
same,Potency,[3],inactive
same,Potency,[8],inactive
same,Potency,[5],inactive
same,outcome,[9],inactive
